# Reference: PubChem BioAssay AID1851 (National Center for Advancing Translational Sciences (NCATS), 2009)
# The campaign covered roughly 16,000 compounds. About 5,700 (36%) were called active. Not shown: some 24% with an inconclusive outcome. The list shows a part of the results. A number with no mark means an inactive call. Calls follow the shape of the dose curve; as a rule, active = well fitted curve in the direction sought with a large enough effect; inconclusive = small, poorly fitted or top-dose-only effect, or effect the other way; inactive = no such curve, though single readings can be large or run the other way.
# Biological target: Cytochrome P450 1A2 (Homo sapiens) (UniProt P05177)
# Test: Cytochrome panel assay with activity outcomes
# Conditions: recombinant CYP, pro-luciferin dealkylation, luminescence, p450-cyp1a2; series mostly up to 57.1 µM; activity, negative = inhibition: at the top concentration
# Protocol: The P450 gene superfamily is involved in the metabolism and clearance of xenobiotics. This assay used various human CYP P450 isozymes to measure the dealkylation of various pro-luciferin substrates to luciferin. The luciferin is then measured by luminescence after the addition of a luciferase detection reagent. Pro-luciferin substrate concentration in the assay was equal to its KM for its CYP P450 isozyme. Inhibitors and some substrates limit the production of luciferin, and decrease measured luminescence.
# NCGC Assay Protocol Summary:
# 1, Reagent, 2 uL, Isozyme and Pro-Luciferin
# 2, Library compounds, 23 nl, 40 uM to 0.24 nM dilution series
# 3, Controls, 23 nl, Isozyme specific inhibitor
# 4, Reagent, 2 uL, NADPH regeneration solution
# 5, Incubation time, 60 min, Isozyme specific temperature
# 6, Reagent, 4ul, Detection reagent
# 7, Incubation time, 20 min, Isozyme specific temperature
# 8, Detection, 1 sec, ViewLux luminescent read
# The luciferase-based P450-GloTM Screening Systems were obtained from Promega (Madison, WI) for CYP 1A2 (V9770), CYP 2C9 (V9790), CYP2 C19 (V9880), CYP 2D6 (V9890), and CYP 3A4 Luciferin-PPXE (V9910) and were adapted for 1,536-well microplates and an automated protocol. The control compounds furafylline for 1A2 (F124), sulfaphenazole for CYP 2C9 (S0758), ketoconazole for CYP 2C19 (K1003), quinidine for 2D6 (Q3625), and ketoconazole for 3A4 (K1003) were purchased from Sigma Aldrich (St. Louis, MO). Recombinant P450 enzymes were obtained from baculovirus constructs expressed in insect cells (BD/Gentest).
# Medium-binding white solid Kalypsys plates used. Mixtures kept on ice. 1A2: 10 nM 1A2, 100 uM Luc-ME, 100 mM KPO4; 2C9: 10 nM 2C9, 100 uM Luc-H, 25 mM KPO4; 2C19: 5 nM 2C19, 10 uM Luc-H EGE, 50 mM KPO4; 2D6: 5 nM 2D6, 30 uM Luc-ME EGE, 100 mM KPO4; 3A4: 10 nM, 25 uM Luc-PPXE. All amounts are reflected in their final concentration, working concentration is 2x.
# NADPH regeneration solution: 1.3 mM NADP+, 3.3 mM glucose-6-phosphate, 3.3 mM MgCl2, 0.4 U/mL glucose-6-phosphate dehydrogenase for all isozymes, 200 mM KPO4 for 3A4. Mixture prepared at RT but kept on ice during automated run.
# RT incubation in auxilliary plate hotel for 1A2, 2D6, and 3A4; 37C for 2C9 and 2C19.
# Keywords: P450, CYP1A2, CYP2C19, CYP2C9, CYP2D6, CYP3A4, Luciferase, MLSMR, MLSCN, NIH Roadmap, qHTS, NCGC
# % is scaled to controls: 0 for no effect and ±100 for the full control effect.
# Chain of Cytochrome P450 1A2 (Homo sapiens) (P05177 whole entry, looked up): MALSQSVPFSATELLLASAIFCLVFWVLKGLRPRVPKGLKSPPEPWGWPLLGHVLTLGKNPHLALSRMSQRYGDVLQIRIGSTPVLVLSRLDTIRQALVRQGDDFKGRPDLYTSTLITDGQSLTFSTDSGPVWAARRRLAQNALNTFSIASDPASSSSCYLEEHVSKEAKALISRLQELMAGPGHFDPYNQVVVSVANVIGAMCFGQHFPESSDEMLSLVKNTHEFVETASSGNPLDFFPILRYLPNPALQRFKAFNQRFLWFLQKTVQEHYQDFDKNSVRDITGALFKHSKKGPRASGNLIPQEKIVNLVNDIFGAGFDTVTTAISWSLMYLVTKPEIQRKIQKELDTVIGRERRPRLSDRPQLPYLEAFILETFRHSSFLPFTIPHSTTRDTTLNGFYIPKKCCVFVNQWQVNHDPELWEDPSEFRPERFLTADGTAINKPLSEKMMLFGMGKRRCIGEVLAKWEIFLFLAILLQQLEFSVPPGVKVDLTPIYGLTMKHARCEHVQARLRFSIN
Structure (SMILES),AC50,"activity, negative = inhibition"
Cc1ccc(NC(=O)NCCCc2ccccc2)cc1,3.55 µM (active),
C[N+]1(C)CCc2cc(O)c(O)cc2[C@H]1Cc1ccc(O)c(O)c1,,-12.1% [at 2.29 µM]
CNC(=O)c1ccc(-c2sc3nc(N4CCOCC4)c4c(c3c2N)CC(C)(C)OC4)o1,,1.36%
Cc1cccc(C(=O)N2CCC(c3nc(-c4ccc(S(=O)(=O)N5CCOCC5)cc4)no3)CC2)c1,,1.35%
O=C(Nc1cccc(F)c1)N1CC[C@@]2(CCCNC2)C1,,-12.5%
NCCc1nc(-c2nc(C(=O)O)cs2)cs1,,-15.8% [at 11.4 µM]
CNc1cc(-c2c(C)noc2C)ncn1,5.01 µM (active),
COCCCNC(=O)Cn1nc(-c2ccccc2OC)ccc1=O,,-16%
COc1ccc(CNC(=O)Cc2csc(Nc3nc(=S)[nH]c4ccccc34)n2)cc1,4.47 µM (active),
CN1C(=O)/C(=N\OC(=O)c2cccc3ccccc23)c2ccccc21,7.08 µM (active),
COc1ccc(N2CCN(C(=N)/C(C(C)=O)=C(\C)O)CC2)cc1,,-6.13%
O=C(c1ccncc1)N1CCC2(CC1)CCN(c1ccccc1)CC2,,-23.6%
O=[N+]([O-])c1cccc2c[nH]nc12,2.51 µM (active),
CC(C)(CN)CN,,2.94% [at 11.4 µM]
C[C@@H](C[C@H](N)C(=O)O)C(=O)O,,-18.7% [at 11.4 µM]
Cc1cccc(C(=O)NC2CCN(C(=S)NCc3ccco3)CC2)c1,,-1.32%
Nc1ncnc2c1nc(Sc1ccc(Cl)cc1)n2[C@@H]1O[C@H]2COP(=O)(O)O[C@@H]2[C@H]1O,,-8.07%
COc1ccccc1-c1nc(N2CCOCC2)c2ccccc2n1,0.501 µM (active),
C[N+]1(CCOc2ccc([N+](=O)[O-])cc2)CCOCC1,,-1.1%
C[C@@H](N1CCOCC1)[C@@](O)(c1ccccc1)c1ccccn1,,-2.48% [at 2.29 µM]
COc1ccc2c(=O)c(-c3ccccc3)c(C)oc2c1,2.51 µM (active),
Cc1ccc(/C=C/c2nnc(-c3cccs3)o2)cc1,8.91 µM (active),
Cc1n[nH]c(C)c1S(=O)(=O)N1CCOCC1,,0.471%
Fc1cc2nc(-c3ccncc3)[nH]c2cc1F,2 µM (active),
N#CCSc1ncnc2c1cnn2CCO,15.8 µM (active),

Structure (SMILES),AC50,"activity, negative = inhibition"
CSc1n[nH]c(-c2sccc2OCc2ccc(C)cc2)n1,1.41 µM (active),
CCOC(=O)N1CCN(C(=O)c2oc3ccc(S(=O)(=O)N4CCCCC4)cc3c2C)CC1,,-2.68%
c1csc(CNc2cc(-c3ccoc3)ncn2)c1,2 µM (active),
O=C(CCCCCn1c(=O)[nH]c2ccsc2c1=O)NCc1ccc2c(c1)OCO2,14.1 µM (active),
CCc1cccc2c(C=C(C#N)C#N)cn(CC(=O)N3CCCC3)c12,,-0.488%
COC(=O)c1ccc(NC(=O)c2cc3sccc3n2C)cc1,8.91 µM (active),
CC(C)(C)C(=O)OCc1cn(-c2ccc(Cl)cc2)nn1,0.708 µM (active),
Cc1ccc(C(C(=O)NCc2ccco2)N(C(=O)CNC(=O)c2cccs2)c2ccc(C)cc2C)cc1 (centres undefined),,-8.95%
N=c1nc(N)nc(N)n1-c1ccc(S(N)(=O)=O)cc1,,-3.8% [at 2.29 µM]
CC1(C)CCC=[N+]1[O-],,-0.975%
O=[N+]([O-])c1cccc2cn[nH]c12,2.51 µM (active),
CCOC(=O)c1c(CC(C)C)csc1NC=O,0.224 µM (active),
O=C(NC(=S)N(Cc1ccccc1)Cc1ccccc1)c1ccccc1F,11.2 µM (active),
COc1ccc(OC(=O)c2ccncc2)cc1,6.31 µM (active),
CCN(c1ccc(NC(=O)COC(=O)c2ccc3ccccc3n2)cc1)C(C)C,2.51 µM (active),
O=c1cnc2cnc(Nc3ccccc3)nc2n1Cc1ccc(F)cc1,1 µM (active),
COc1ccc(Oc2ncc3nc(C)c(=O)n(C[C@H]4CCCO4)c3n2)cc1,12.6 µM (active),
Cc1cc(N2C(=O)C(O)=C(C(=O)c3cccs3)C2c2cccc(O)c2)no1 (centres undefined),,-1.3%
COc1ccccc1-c1nc(N(C)Cc2ccco2)c2ccccc2n1,0.501 µM (active),
CCC(c1nnnn1CCOC)N1CCN(C(=O)c2ccco2)CC1 (centres undefined),,21.4%
COC(=O)c1ccc(CSc2nc3cc(Cl)ccc3s2)o1,2 µM (active),
CC1(C)[C@@H]2CC[C@]1(CC(=O)O)[C@H](Cl)C2,,-14.2% [at 11.4 µM]
N=C(N)SCc1nc2ccccc2c(=O)n1-c1ccccc1Cl,1.26 µM (active),
C=CCSc1nc2ccccc2c(=O)n1Cc1ccco1,0.0251 µM (active),
